# Results published in PubChem BioAssay.
# Active and inactive are the calls of the source.
# What was measured:
# [1] = binders of probe aFSTL3 on microarray, primary screen, stem cell growth factor project, biochemical, small-molecule microarray, fluorescence 635/667 (AID 1064); settings: higher = more signal;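 note: measures binding of the biotinylated anti-FSTL3 antibody to printed compounds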
# [2] = binders from COS7 lysate, DM2A8 probe, primary screen, torsin A project, cell lysate, small-molecule microarray, fluorescence 635/667 (AID 1065); settings: higher = more signal, COS7 lysate expressing mutant human TOR1A
# [3] = binders of probe aFGF2 on microarray, primary screen, stem cell growth factor project, biochemical, small-molecule microarray, fluorescence 635/667 (AID 1067); settings: higher = more signal;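 note: measures binding of biotinylated aFGF2 protein to printed compounds on slides; z-score merges feature fluorescence and signal-to-noise across triplicate slides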
# [4] = binders of probe aFGF10 on microarray, primary screen, stem cell growth factor project, biochemical, small-molecule microarray, fluorescence 635/667 (AID 1071); settings: higher = more signal;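 note: score merges 667 nm spot intensity and signal to noise from triplicate slides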
# [5] = molecular target: Neurogenic locus notch homolog protein 2 (Homo sapiens) (UniProt Q04721); test: Notch2 binders on small-molecule microarrays, primary screen, biochemical, small-molecule microarray, 635 nm fluorescence, stem cell growth factors (AID 1073); settings: Notch2 binding, higher = more signal
# [6] = molecular target: Pro-neuregulin-1, membrane-bound isoform (Homo sapiens) (UniProt Q02297); test: NRG1 binders on small-molecule microarrays, primary screen, psychiatric disease protein project, biochemical, small-molecule microarray, fluorescence 635/667 (AID 1075); settings: NRG1 binding, 635 nm fluorescence, higher = more signal;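 note: score combines 667 nm spot fluorescence with signal to noise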
# [7] = test system: Neuregulin-1 EGF-like domain; test: binders of neuregulin-1 EGF-like domain, primary screen, biochemical, small-molecule microarray, 635 nm fluorescence (AID 1081); settings: small-molecule microarray binding, higher = more signal;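 note: binding of the protein to compounds printed on small-molecule microarray slides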
# [8] = FRG1 promoter luciferase signal modulators, primary screen, FRG1 inhibition for FSHD, cell-based, C2C12 myotubes, firefly/Renilla luciferase, luminescence (AID 1084); settings: higher = more signal, called active from +8 up or from −8 down
# [9] = binders of probe aFST on microarray, primary screen, stem cell growth factor project, biochemical, small-molecule microarray, fluorescence 635/667 (AID 1086); settings: higher = more signal;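 note: score merges 667 nm fluorescence with signal-to-noise of each printed compound spot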
# [10] = binders of probe aHhip on microarray, primary screen, stem cell growth factor project, biochemical, small-molecule microarray, fluorescence 635/667 (AID 1087); settings: higher = more signal;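 note: score merges spot fluorescence at 667nm with spot signal to noise ratio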
# Neurogenic locus notch homolog protein 2 (Homo sapiens), sequence (Q04721 whole entry, looked up, canonical isoform): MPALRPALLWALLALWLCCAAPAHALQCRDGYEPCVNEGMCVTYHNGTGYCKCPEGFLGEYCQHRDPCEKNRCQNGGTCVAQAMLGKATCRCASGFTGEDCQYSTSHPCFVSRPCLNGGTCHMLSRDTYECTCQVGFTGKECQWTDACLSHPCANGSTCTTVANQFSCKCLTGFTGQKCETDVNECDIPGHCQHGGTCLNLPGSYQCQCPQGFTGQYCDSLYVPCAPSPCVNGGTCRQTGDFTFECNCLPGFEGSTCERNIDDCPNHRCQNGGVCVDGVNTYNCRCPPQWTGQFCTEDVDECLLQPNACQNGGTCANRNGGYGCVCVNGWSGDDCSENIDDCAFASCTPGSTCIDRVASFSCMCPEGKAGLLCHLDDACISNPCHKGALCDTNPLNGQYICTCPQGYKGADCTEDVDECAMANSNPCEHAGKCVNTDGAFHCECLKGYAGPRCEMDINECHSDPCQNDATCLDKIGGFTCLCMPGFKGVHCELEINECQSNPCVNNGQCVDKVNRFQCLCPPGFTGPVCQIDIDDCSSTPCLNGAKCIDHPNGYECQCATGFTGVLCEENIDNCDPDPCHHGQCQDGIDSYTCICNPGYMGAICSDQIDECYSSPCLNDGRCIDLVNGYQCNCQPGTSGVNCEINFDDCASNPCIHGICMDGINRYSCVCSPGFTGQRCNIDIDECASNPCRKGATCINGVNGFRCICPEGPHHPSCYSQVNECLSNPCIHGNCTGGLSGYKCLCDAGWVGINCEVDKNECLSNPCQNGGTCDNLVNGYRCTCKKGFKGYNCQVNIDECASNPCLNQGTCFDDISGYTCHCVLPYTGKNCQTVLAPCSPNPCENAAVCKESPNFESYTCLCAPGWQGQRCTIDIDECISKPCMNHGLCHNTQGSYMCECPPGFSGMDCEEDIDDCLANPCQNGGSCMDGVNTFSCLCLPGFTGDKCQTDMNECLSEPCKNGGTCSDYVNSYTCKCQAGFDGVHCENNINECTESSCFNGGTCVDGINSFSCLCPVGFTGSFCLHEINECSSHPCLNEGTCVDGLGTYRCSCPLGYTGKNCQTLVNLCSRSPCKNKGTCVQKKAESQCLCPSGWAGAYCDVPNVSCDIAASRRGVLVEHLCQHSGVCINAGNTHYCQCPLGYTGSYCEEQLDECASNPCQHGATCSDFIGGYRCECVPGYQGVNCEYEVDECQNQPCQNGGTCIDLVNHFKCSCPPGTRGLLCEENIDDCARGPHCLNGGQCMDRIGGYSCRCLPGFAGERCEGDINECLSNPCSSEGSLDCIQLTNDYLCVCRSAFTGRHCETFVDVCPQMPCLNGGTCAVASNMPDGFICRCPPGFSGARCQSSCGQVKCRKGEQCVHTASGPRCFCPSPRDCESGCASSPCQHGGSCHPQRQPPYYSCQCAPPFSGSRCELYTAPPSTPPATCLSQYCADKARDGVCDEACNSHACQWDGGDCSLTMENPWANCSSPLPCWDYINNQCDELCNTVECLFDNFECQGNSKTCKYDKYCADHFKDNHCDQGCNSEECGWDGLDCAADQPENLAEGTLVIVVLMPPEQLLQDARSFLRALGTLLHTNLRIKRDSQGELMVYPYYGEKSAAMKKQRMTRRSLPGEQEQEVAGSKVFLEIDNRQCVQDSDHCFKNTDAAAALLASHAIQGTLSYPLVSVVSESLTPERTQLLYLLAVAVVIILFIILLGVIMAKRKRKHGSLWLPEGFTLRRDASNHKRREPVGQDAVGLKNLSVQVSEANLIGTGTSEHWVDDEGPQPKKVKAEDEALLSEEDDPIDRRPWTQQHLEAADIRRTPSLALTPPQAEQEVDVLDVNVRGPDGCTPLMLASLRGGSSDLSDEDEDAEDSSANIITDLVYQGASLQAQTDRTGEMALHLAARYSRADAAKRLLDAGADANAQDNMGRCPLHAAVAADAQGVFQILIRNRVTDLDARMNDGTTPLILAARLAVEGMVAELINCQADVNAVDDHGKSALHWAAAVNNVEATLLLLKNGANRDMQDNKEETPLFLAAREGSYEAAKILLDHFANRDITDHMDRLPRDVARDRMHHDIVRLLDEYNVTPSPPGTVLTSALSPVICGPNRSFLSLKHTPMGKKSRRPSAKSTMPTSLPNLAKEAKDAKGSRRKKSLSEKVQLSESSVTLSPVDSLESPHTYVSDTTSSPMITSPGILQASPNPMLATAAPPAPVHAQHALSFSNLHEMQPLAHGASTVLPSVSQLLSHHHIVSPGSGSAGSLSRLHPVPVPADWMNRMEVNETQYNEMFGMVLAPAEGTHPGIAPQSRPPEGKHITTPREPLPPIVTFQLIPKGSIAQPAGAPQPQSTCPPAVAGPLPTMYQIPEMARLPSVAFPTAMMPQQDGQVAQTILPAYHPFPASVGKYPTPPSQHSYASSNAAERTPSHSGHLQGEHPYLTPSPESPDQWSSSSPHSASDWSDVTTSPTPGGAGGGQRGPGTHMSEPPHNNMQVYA
# Pro-neuregulin-1, membrane-bound isoform (Homo sapiens), sequence (Q02297 whole entry, looked up, the tested form may be a part, canonical isoform): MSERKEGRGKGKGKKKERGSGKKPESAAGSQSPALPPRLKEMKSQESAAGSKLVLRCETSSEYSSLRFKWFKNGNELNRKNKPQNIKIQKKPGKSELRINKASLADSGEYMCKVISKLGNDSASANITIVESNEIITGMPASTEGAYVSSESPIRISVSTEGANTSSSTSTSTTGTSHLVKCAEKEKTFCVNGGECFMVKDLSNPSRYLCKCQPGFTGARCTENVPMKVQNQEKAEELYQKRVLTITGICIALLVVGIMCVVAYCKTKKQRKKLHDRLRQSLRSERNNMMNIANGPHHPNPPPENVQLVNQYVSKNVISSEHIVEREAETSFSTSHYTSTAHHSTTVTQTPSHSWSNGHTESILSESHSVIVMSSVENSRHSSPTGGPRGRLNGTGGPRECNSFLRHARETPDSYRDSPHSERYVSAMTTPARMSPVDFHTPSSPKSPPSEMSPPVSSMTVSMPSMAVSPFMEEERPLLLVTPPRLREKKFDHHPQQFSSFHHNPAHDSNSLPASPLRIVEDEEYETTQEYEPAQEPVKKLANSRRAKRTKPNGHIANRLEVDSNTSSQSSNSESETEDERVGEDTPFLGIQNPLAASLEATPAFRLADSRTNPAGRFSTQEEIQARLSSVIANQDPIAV
Compound,composite z-score [1],composite z-score [2],composite z-score [3],composite z-score [4],composite z-score [5],composite z-score [6],composite z-score [7],z-score [8],composite z-score [9],composite z-score [10]
CC(C)c1ccc(NN2C(C(O)C3=C[C@H]4C[C@@H](C3)C4(C)C)C=CC3C(=O)N(c4ccccc4)C(=O)C32)cc1 (stereo not given in full),0.481,0.357,0.0301,0.605,1.16,1.74,0.885,-1.01 (inactive),0.907,-0.302
O=C1C[C@@](C(=O)NCC(F)(F)F)(c2ccc([N+](=O)[O-])cc2)[C@@H](c2ccc(CO)cc2I)N1CC12CC3CC(CC(C3)C1)C2,-0.405,-0.0271,-0.106,0.121,0.729,1.01,1.23,-2.99 (inactive),1.08,-0.239
C=C(C(=O)CC[C@H](OC(=O)c1ccccc1-c1ccccc1C(=O)O)c1ccc(OCCO)cc1)C(C)C,-0.525,0.166,0.0033,0.13,0.214,1.76,1.26,1.72 (inactive),0.239,-0.0994
COc1ccc(C#Cc2ccc3c(c2)[C@]2(C(=O)N3)[C@H](c3ccccc3OCCO)N3[C@H](c4ccccc4)[C@H](c4ccccc4)OC(=O)[C@H]3[C@@H]2C(=O)NC[C@H](O)c2ccccc2)cc1,-0.38,0.203,-0.0628,0.146,1,0.698,1.27,0.621 (inactive),0.469,0.21
COC(=O)[C@@]1(Cc2ccccc2)[C@H]2c3cc(C(=O)N(C)C)n(Cc4ccc(Cl)c(C(F)(F)F)c4)c3C[C@H]2CN1C(=O)c1ccccc1,0.0539,0.277,0.372,1.09,1.61,1.35,1.18,-3.33 (inactive),1.51,0.26
C=C(C)C1CN([C@H](CO)c2ccccc2)C(=O)/C1=C\c1ccccc1 (stereo not given in full),-0.511,0.188,-0.111,0.305,-0.0443,0.049,0.465,-1.39 (inactive),0.173,-0.174
C=CCC(OC(C)=O)[C@@H]1[C@@H](N(Cc2cccc3ccccc23)C(=O)c2ccc(C)cc2)c2cc(OCCCO)ccc2N1C(=O)Cc1ccc2ccccc2c1 (stereo not given in full),0.151,-0.124,0.0348,0.021,-0.0785,-0.158,-0.665,-2.29 (inactive),0.0338,0.127
COC(=O)[C@]1(Cc2ccccc2N=[N+]=[N-])N=C(c2ccc(OCCCO)cc2)O[C@@H]1c1ccccc1CN=[N+]=[N-],0.736,1.08,0.052,0.728,0.632,1.06,1.16,-2.25 (inactive),0.484,0.176
COc1ccc(-c2cc3c(c(CCc4ccccc4)n2)[Si](C(C)C)(C(C)C)O[C@H]3c2ccccc2)cn1,-0.605,-0.678,-0.0754,0.0306,0.135,0.371,-0.598,0.0071 (inactive),0.16,-0.164
COC(=O)c1ccc(OC)c(/C=C\CC(OC(=O)c2ccncc2)c2ccccc2)c1 (stereo not given),-0.273,0.285,-0.107,0.257,0.481,-0.106,-0.0115,-1.97 (inactive),0.0754,0.0514
COc1ccc(CCNC(=O)[C@@]2(C)c3ccccc3C(=O)N(Cc3ccc(OC(F)(F)F)cc3)[C@H]2c2ccc(CO)cc2)cc1,-1.45,0.197,-0.0211,0.0093,0.484,0.41,1.12,-4.33 (inactive),0.122,-0.679
C=CC[C@]12N=C(c3ccc(OCCCO)cc3)O[C@H]1c1ccccc1N(CCC)C2=O,1.08,1.02,0.239,0.367,0.481,1.56,1.35,0.43 (inactive),2,-0.0961
Cc1cccc([C@H]2C[C@H]3C(Br)=C[C@@]2(CO)C(=O)[C@]32CO2)c1,-0.053,-0.65,-0.125,0.0924,-0.368,0.131,0.708,1.46 (inactive),0.275,-0.0994
COCCOC(=O)N1C(=O)[C@@]2(c3cc(C#CCNC(N)=O)ccc31)[C@H](C(=O)Nc1nc3ccccc3s1)[C@H]1C(=O)O[C@H](c3ccccc3)[C@H](c3ccccc3)N1[C@@H]2c1ccc(O)cc1,-0.145,0.215,-0.0284,0.46,0.968,0.882,0.595,0.709 (inactive),0.501,0.0373
COC(=O)C(CC#Cc1ccc2c(c1)[C@]1(C(=O)N2)[C@H](C(=O)NC[C@H](O)c2ccccc2)[C@H]2C(=O)O[C@H](c3ccccc3)[C@H](c3ccccc3)N2[C@@H]1c1ccc(O)cc1)C(=O)OC,-0.297,0.328,-0.121,-0.199,0.259,0.529,0.773,0.589 (inactive),0.056,-0.131
COC(=O)C1=CC(c2ccc(CO)cc2)=CC(C2CC2)N(Cc2cc3c(cc2Br)OCO3)C=C1C(=O)OC (stereo not given),0.131,1.64,0.214,1.25,1.66,1.97,1.15,-2.56 (inactive),0.559,0.0278

Compound,composite z-score [1],composite z-score [2],composite z-score [3],composite z-score [4],composite z-score [5],composite z-score [6],composite z-score [7],z-score [8],composite z-score [9],composite z-score [10]
COC(=O)[C@@]1(Cc2ccc(F)cc2)[C@@H]2C(=CC(=O)[C@H]2CC(=O)C(=O)N2CCCC2)CN1C(=O)c1ccccc1,1,1.61,0.575,0.866,1.58,1.81,1.33,1.48 (inactive),2.02,0.655
O=C(NC1CC1)[C@@H]1c2ccccc2C(=O)N(C2CCCCC2)[C@H]1c1ccc(CO)cc1,0.954,0.642,0.0611,-0.142,0.254,1.79,1.29,-0.601 (inactive),0.575,-0.228
O=C1NC(=O)C2C1C=CC(C(O)c1ccc(F)cc1)N2Nc1ccc(Cl)cc1Cl (stereo not given),0.848,-0.335,0.103,0.336,0.916,1.8,0.885,-0.068 (inactive),0.0708,-0.374
CN1C2C=C(c3ccc(CO)cc3)C(C3C(=O)N(C(N)=O)C(=O)C32)C1C1CC1 (stereo not given),-0.153,0.103,-0.146,-0.0401,-0.161,0.0413,0.663,0.567 (inactive),-0.0595,-0.201
Cc1ccc(S[C@]2(C(=O)NC(C)C)CC(=O)N(Cc3ccccc3)[C@@H]2c2ccc(CO)cc2)cc1,0.466,-0.488,-0.0909,-1,-1.25,1.56,0.57,-2.62 (inactive),-0.604,0.0373
C[C@]1(C(=O)NC2CC2)c2ccccc2C(=O)N(Cc2cc(F)cc(C(F)(F)F)c2)[C@H]1c1ccc(CO)cc1,-0.364,-0.035,-0.116,-0.636,-1.13,1.72,1.37,-1.05 (inactive),-0.527,-0.256
COC(=O)C(CC#Cc1ccc2c(c1)[C@]1(C(=O)N2)[C@H](C(N)=O)[C@H]2C(=O)O[C@H](c3ccccc3)[C@H](c3ccccc3)N2[C@@H]1c1ccccc1OCCO)C(=O)OC,0.29,1.81,-0.0122,0.765,-0.21,1.67,1.4,1.69 (inactive),-0.275,-0.0994
C=CCOC(=O)[C@H]1[C@@H]2C(=O)O[C@@H](c3ccccc3)[C@@H](c3ccccc3)N2[C@@H](c2ccc(OCCOC(=O)[C@@H]3C[C@@H]4C(=O)N[C@@H](Cc5ccccc5)C(=O)N4[C@@H]3c3ccc(O)cc3)cc2)[C@]12C(=O)Nc1ccc(I)cc12,1.36,0.0366,-0.0861,0.449,0.437,0.422,1.08,1.3 (inactive),0.258,-0.0645
C=C[C@H](OC)[C@@H](O)c1ccc(OC)c(O)c1,0.694,-1.02,-0.137,-0.248,-1.34,-0.967,-0.673,0.0137 (inactive),-1,0.107
CCOC(=O)C[C@H]1[C@H](OC(=O)Cc2ccc3c(c2)OCO3)[C@@H](NC(=O)CC(C)C)c2cc(OCCCO)ccc2N1C(=O)c1ccc2ccccc2n1,-0.306,1.01,0.0435,0.43,0.834,1.01,0.518,-3.21 (inactive),0.376,-0.344
COC(=O)[C@@]1(Cc2ccc(F)cc2)[C@H]2c3cc(C(=O)N4CCCC4)n(Cc4ccc(C(F)(F)F)nc4)c3C[C@H]2CN1C(=O)c1ccccc1,0.581,-0.0219,0.16,0.0812,1.74,2.1,0.92,2 (inactive),2.25,-0.0799
O=C1C2C=CC(C(O)c3ccccn3)N(Nc3ccc([N+](=O)[O-])cc3)C2C(=O)N1c1ccccc1 (stereo not given),0.0747,0.369,0.0447,0.794,1.33,1.82,1.31,0.678 (inactive),0.512,-0.0645
CC(C)N1CC=CC23O[C@@H]4/C=C\CCCOC(=O)C4[C@H]2C(=O)N(C(C)CO)[C@@H]3C1=O (stereo not given in full),-0.396,-0.237,-0.201,-0.789,-0.911,0.383,0.522,-0.798 (inactive),-0.588,-0.303
C=CCN1C(=O)[C@]2(O[C@H](CCO)[C@@H]([Si](C)(C)c3ccc(OC)cc3)[C@@H]2C)c2cc(N3C(=O)c4ccccc4Oc4ccccc43)ccc21,-0.086,-0.203,-0.0392,0.56,0.0699,0.967,1.03,-1.5 (inactive),0.0141,-0.236
C=CCOC(=O)[C@H]1[C@@H]2C(=O)O[C@@H](c3ccccc3)[C@@H](c3ccccc3)N2[C@@H](c2ccc(OCCOC(=O)[C@H]3C[C@H]4C(=O)NCC(=O)N4[C@H]3c3cccc(OCCO)c3)cc2)[C@]12C(=O)Nc1ccc(I)cc12,-0.365,0.469,-0.045,0.589,0.81,0.388,1.3,-0.18 (inactive),0.557,0.28
COCCOC(=O)N1C(=O)[C@@]2(c3cc(C#CCNC(N)=O)ccc31)[C@H](c1ccc(O)cc1)N1[C@H](c3ccccc3)[C@H](c3ccccc3)OC(=O)[C@H]1[C@@H]2C(=O)N1CCc2cc(OC)c(OC)cc2C1,0.141,0.0344,0.0525,0.67,1.07,1.06,0.786,0.411 (inactive),0.39,-0.0427
